From PubChem BioAssay
EPAC1 agonist: agonists of human EPAC1 | EPAC1 agonist qHTS, biochemical assay; response scale: 100% = response to 6.5 mM cAMP | Potency, µM (series often up to 154 µM), inactives show top-dose activation, hits mostly activators | actives 0.073% (n = 360,000) | AID 720707; further: nearly all actives have a fitted effect of over 60% in size
Target sequence (O95398 whole entry, looked up): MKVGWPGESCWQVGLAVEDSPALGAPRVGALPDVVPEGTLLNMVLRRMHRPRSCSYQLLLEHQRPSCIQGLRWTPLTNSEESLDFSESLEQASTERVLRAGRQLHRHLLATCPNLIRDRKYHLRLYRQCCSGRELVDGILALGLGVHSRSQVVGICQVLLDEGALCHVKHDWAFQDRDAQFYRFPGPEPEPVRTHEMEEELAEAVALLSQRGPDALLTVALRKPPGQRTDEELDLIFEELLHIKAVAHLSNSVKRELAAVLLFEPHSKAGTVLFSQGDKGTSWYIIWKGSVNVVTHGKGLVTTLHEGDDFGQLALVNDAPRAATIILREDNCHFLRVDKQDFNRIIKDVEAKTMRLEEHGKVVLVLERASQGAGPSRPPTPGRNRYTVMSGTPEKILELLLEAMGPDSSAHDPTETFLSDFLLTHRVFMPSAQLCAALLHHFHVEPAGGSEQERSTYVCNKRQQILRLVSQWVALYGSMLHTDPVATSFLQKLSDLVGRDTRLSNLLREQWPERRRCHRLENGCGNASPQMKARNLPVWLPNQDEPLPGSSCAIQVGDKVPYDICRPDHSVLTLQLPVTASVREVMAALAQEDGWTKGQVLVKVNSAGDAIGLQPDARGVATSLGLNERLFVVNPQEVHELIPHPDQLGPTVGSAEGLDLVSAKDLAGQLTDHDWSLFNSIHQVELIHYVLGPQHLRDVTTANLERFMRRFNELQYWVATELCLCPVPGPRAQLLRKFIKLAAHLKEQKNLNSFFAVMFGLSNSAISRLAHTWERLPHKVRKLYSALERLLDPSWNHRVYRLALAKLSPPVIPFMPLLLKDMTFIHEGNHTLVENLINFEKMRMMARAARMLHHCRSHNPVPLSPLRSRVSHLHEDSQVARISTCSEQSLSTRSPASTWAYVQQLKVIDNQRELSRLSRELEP
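Normalized to 6.5 mM cAMP, activity reflects EPAC1-catalysed release of BODIPY-GDP from Rap1B, followed kinetically over 30 min at 480 nm excitation, 540 nm emission. Reaction contained 100 nM EPAC1, 250 nM Rap1B-BODIPY-GDP, 50 uM GDP.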
EPAC2 antag: blocks human EPAC2 exchange factor; EPAC2 GEF exchange of Rap1B-BODIPY-GDP, fluorescence; Potency, µM (series often up to 114 µM), inactives show top-dose activity, negative = inhibition, actives largely listed as inhibitors; actives 0.18% (n = 360,000); AID 720708; further: on the % scale 0 is the no-effect control and ±100 the full control effect; nearly all actives have a fitted effect of over 45% in size
EPAC1 antagonist: blocks human EPAC1 exchange factor | EPAC1 GEF assay, Rap1b-BODIPY-GDP exchange fluorescence | AID 720709 | Potency, µM (titrated, usually from 115 µM), for inactives: top-dose activity change, negative = inhibition, most hits filed as inhibitors | actives 0.14% (n = 360,000);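 further: plate controls were vehicle for no effect and positive control for full effect; nearly all actives have a fitted effect of over 50% in size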
USP1 inh: USP1/UAF1 (human) deubiquitinase inhibition; O94782; recombinant USP1/UAF1, Ub-Rhodamine cleavage fluorescence; Potency, µM (doses to about 57.1 µM), for the others: at the top dose activity change, negative = inhibition, actives largely listed as inhibitors; actives 0.23% (n = 390,000); AID 743255; further: on the % scale 0 is the no-effect control and ±100 the full control effect; nearly all actives have a fitted effect of over 60% in size
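Step one: compound is pinned into 1nM USP1/UAF1 in HEPES pH 7.8 buffer with TCEP. Step two: 15 min room-temperature incubation. Step three: Ub-Rho (150nM final) starts cleavage, tracked by fluorescence over six one-minute reads.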
EPAC2 ag: activates human EPAC2 exchange factor; Q8WZA2; EPAC2 activation, biochemical qHTS; response scale: 100% = 6.5 mM cAMP response; Potency, µM (doses to about 154 µM), for the others: at the top dose activation, usual class: activators; actives 0.079% (n = 360,000); AID 720711; further: nearly all actives have a fitted effect of over 50% in size
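Setup: EPAC2 100 nM, labeled Rap1B complex 250 nM, free GDP 50 uM. Compound titrations pinned in, brief spin, 5 min room temperature incubation. Kinetic fluorescence read over 30 min, normalized to 6.5 mM cAMP.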
An asterisk follows results filed as active. Shown are actives, neighbours in structure and some others; about 0.49% of the full set was active somewhere. The call rests on the fitted dose curve; in most records, active means well fitted curve in the direction sought with a large enough effect; inconclusive means small, poorly fitted or top-dose-only effect, or another doubt; inactive means no such curve, though single readings can be large; an effect the other way counts as inactive or inconclusive. Potency means the concentration at half of the fitted maximal effect.

O=C(CSc1nc2ccsc2c(=O)n1CC1CCC(C(=O)O)CC1)c1ccc(Cl)cc1 (configuration not stated) was read as EPAC1 agonist inconclusive, EPAC2 antag -14.4%, EPAC1 antagonist 56.2µM*, USP1 inh -4.7% and EPAC2 ag 18.7%.
For C#CCOCCOCCOCCNc1nc(N2CCN(C(=O)CCCCCCCCCCNC(=O)[C@H](CCCCN)n3cc(C)nn3)CC2)nc(N2CCN(C(=O)CCCCCCCCCCNC(=O)[C@H](CCCN=C(N)N)n3cc(C[C@@H](C)CC)nn3)CC2)n1 the results were EPAC1 agonist 5.2%, EPAC2 antag -20.9%, EPAC1 antagonist 50.1µM*, USP1 inh inconclusive and EPAC2 ag 18.8%.
`COc1ccccc1N(C(=O)CCl)c1cn(C(C)=O)c2ccccc12` gave EPAC1 agonist 4.3%, EPAC2 antag inconclusive, EPAC1 antagonist -2.0%, USP1 inh -6.3% and EPAC2 ag 9.1%.
Screening Cc1ccccc1CNC(=O)C(=O)NCC(c1ccc2c(c1)OCO2)N1CCOCC1 (configuration not stated) returned USP1 inh -21.8%.
`CCN1C(=O)/C(=C/c2ccc(OCc3ccc(C(=O)O)cc3)c(Cl)c2)NC1=S` gave EPAC1 agonist 4.1%, EPAC2 antag 26.2%, EPAC1 antagonist 89.1µM*, USP1 inh -27.1% and EPAC2 ag 10.8%.
Screening COc1cc(-c2ccc(Nc3ccccc3C(=O)O)c(OC)c2)ccc1Nc1ccccc1C(=O)O returned EPAC1 agonist -8.7%, EPAC2 antag -7.9%, EPAC1 antagonist 79.4µM*, USP1 inh inconclusive and EPAC2 ag -3.9%.
CC[n+]1c(/C=C/C=C/N(C(C)=O)c2ccccc2)sc2ccccc21 was read as EPAC1 agonist inconclusive, EPAC2 antag 91.7%, EPAC1 antagonist 17.7%, USP1 inh 31.6µM* and EPAC2 ag 100µM*.
`COc1ccccc1C=C1SC(=S)NC1=O` gave EPAC1 agonist -6.5%, EPAC2 antag -23.3%, EPAC1 antagonist inconclusive, USP1 inh 2.5% and EPAC2 ag 5.7%.
For O=C1C(=Cc2ccccc2Cl)CCc2ccccc21 the results were EPAC1 agonist -4.0%, EPAC2 antag 35.5µM*, EPAC1 antagonist inconclusive and EPAC2 ag 3.3%.
Cc1cccc(C)c1-n1c(C)cc(/C=N\Nc2ccc([N+](=O)[O-])cn2)c1C was read as EPAC1 agonist -17.8%, EPAC2 antag -1.6%, EPAC1 antagonist -0.9%, USP1 inh -14.1% and EPAC2 ag 3.98µM*.
Cc1ccc(-c2cc3c(nn2)-c2ccccc2C3=O)cc1 was read as EPAC1 agonist 10.5%, EPAC2 antag -1.6%, EPAC1 antagonist -2.0%, USP1 inh -19.5% and EPAC2 ag 1.0%.
`O=C1NC(=Nc2ccccc2Cl)S/C1=C\c1cccc([N+](=O)[O-])c1` gave EPAC1 agonist 10.1%, EPAC2 antag -9.0%, EPAC1 antagonist -23.4%, USP1 inh -18.6% and EPAC2 ag 4.6%.
Screening CCOC(=O)c1sc2nc3c(SCC(=O)O)cc(C(=O)c4cc(F)ccc4O)cn3c(=O)c2c1C returned EPAC1 agonist 89.1µM*, EPAC2 antag inconclusive, EPAC1 antagonist 8.91µM*, USP1 inh 0.6% and EPAC2 ag 12.6%.
`COc1ccc(OC)c(C2C3CN(C(C)C)CC=C3C(C#N)=C(N)C2(C#N)C#N)c1` (configuration not stated) gave EPAC1 agonist 13.2%, EPAC2 antag inconclusive, EPAC1 antagonist -3.4%, USP1 inh inconclusive and EPAC2 ag 6.0%.
CNC(=O)c1c(NC(=O)c2ccc(S(=O)(=O)N3CCCCC3)cc2)sc2c1CCC2 was read as USP1 inh -15.8%.
For O=C(NNc1cc(N2CCOCC2)nc(N2CCOCC2)n1)c1ccc([N+](=O)[O-])cc1 the results were EPAC1 agonist 3.0%, EPAC2 antag inconclusive, EPAC1 antagonist inconclusive, USP1 inh 31.6µM* and EPAC2 ag 18.2%.
For CNC(=O)CN1C(=O)COc2ccc(S(=O)(=O)N3CCC(C)CC3)cc21 the results were USP1 inh -6.7%.
CCOC(=O)c1c(C)oc2c1C(=O)c1ccccc1C2=O was read as EPAC1 agonist -2.4%, EPAC2 antag 6.1%, EPAC1 antagonist -3.1%, USP1 inh inconclusive and EPAC2 ag 9.2%.
COc1ccccc1NC(=O)CN1C(=O)C(c2ccc(F)cc2)=NC1(C)C was read as USP1 inh -8.6%.
Screening CCOC(=O)c1c(S(=O)(=O)N2CCC(C(=O)N3CCN(c4cc(C)ccc4C)CC3)CC2)c(C)n(C)c1C returned USP1 inh -17.4%.
`Cc1cc(C)c(S(=O)(=O)Nc2cc(SCC(=O)O)c(O)c3ccccc23)cc1C` gave EPAC1 agonist 28.8%, EPAC2 antag -5.3%, EPAC1 antagonist inconclusive, USP1 inh inconclusive and EPAC2 ag -2.7%.
COc1ccc(Cn2ccc3nc(C)c(C(=O)Nc4cc(C)cc(C)c4)cc3c2=O)cc1 was read as USP1 inh 1.7%.
Screening CCOC(=O)/C(=C/C=C1\Sc2cc(OCC)c(OCC)cc2N1CC)C(C)=O returned EPAC1 agonist inconclusive, EPAC2 antag 17.9%, EPAC1 antagonist 34.3%, USP1 inh 22.4µM* and EPAC2 ag inconclusive.
O=C1Cc2ccccc2C(=O)N1 was read as EPAC1 agonist 9.0%, EPAC2 antag inconclusive, EPAC1 antagonist 56.2µM* and EPAC2 ag 19.9%.
Screening COc1cc2nc(N3CCNCC3)nc(N)c2cc1OC returned EPAC1 agonist 8.7%, EPAC2 antag 31.6µM*, EPAC1 antagonist inconclusive, USP1 inh -25.4% and EPAC2 ag 22.7%.
Cc1cccc(NC(=O)CN2C(=O)C3(SCC(=O)N3c3ccccc3)c3ccccc32)c1 (configuration not stated) was read as USP1 inh -17.4%.
For CC(C)c1cc(-c2nc(-c3ccc(Cl)cc3)no2)n[nH]1 the results were USP1 inh -19.5%.
CCc1ccc2oc(C(=O)Nc3cc(C)ccc3C)cc(=O)c2c1 was read as USP1 inh -5.8%.
For O=C1C(Nc2ccc(O)cc2)=C/C(=N/S(=O)(=O)c2cccs2)c2ccccc21 the results were EPAC1 agonist 10.4%, EPAC2 antag 2.8%, EPAC1 antagonist -11.9%, USP1 inh 4.47µM* and EPAC2 ag 19.5%.
CCOc1ccc(NC(=O)CSC2=Nc3ccccc3C3=NC(CC(=O)NCc4ccccc4OC)C(=O)N23)cc1 (configuration not stated) was read as USP1 inh -17.6%.
Screening CC(=O)c1cc(C#N)c(N(C)Cc2ccccc2)nc1C returned EPAC1 agonist 12.6%, EPAC2 antag 50.1µM*, EPAC1 antagonist -28.2%, USP1 inh -10.6% and EPAC2 ag 14.0%.
C#CCOCCOCCOCCNc1nc(N2CCN(C(=O)CCCCCCCCCCNC(=O)[C@H](CCCCN)n3cc(C[C@@H](C)CC)nn3)CC2)nc(N2CCN(C(=O)CCCCCCCCCCNC(=O)[C@H](CCCN=C(N)N)n3cc(C[C@@H](C)CC)nn3)CC2)n1 was read as EPAC1 agonist 27.1%, EPAC2 antag inconclusive, EPAC1 antagonist inconclusive, USP1 inh inconclusive and EPAC2 ag 11.3%.
Screening C#CCOCCOCCOCCNc1nc(N2CCN(C(=O)CCCCCCCCCCNC(=O)Cn3cc(CCCCCN)nn3)CC2)nc(N2CCN(C(=O)CCCCCCCCCCNC(=O)Cn3cc(C[C@@H](C)O)nn3)CC2)n1 returned EPAC1 agonist 22.8%, EPAC2 antag inconclusive, EPAC1 antagonist 35.5µM*, USP1 inh inconclusive and EPAC2 ag inconclusive.
